Data on three molecules can be found in PubChem BioAssay AID651871 (Sanford-Burnham Center for Chemical Genomics, 2012).

“And” between values parts separate entries of the source, which are not always exact repeats. Equal values may be shown once.

This assay concerns H9c2. As to the kind of experiment: protection of cardiomyocytes from stress damage, SAR follow-up, cell-based, panel, H9c2 and HL-1, ATP luminescence, set 2 (AID 651871).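 Further: cells exposed to stressor for 2 h before ATP readout; reference of the scale not given here.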 The following applies: H9c2/HL-1 cardiomyocytes, 2-deoxyglucose stress, with 2-deoxyglucose; run 12, at 79 µM (top of the series).
As to `COc1ccc2c(c1OC)C(=O)N1c3ccccc3C(=O)N(Cc3cccc(Cl)c3Cl)C21` (stereo not drawn), the activity (protection/inhibition) is 79.7% and 81.4% and -3.37%.
To `CCOC(=O)c1cccc(NC(=O)CNC(=O)c2cc(-c3cc(OC)c(OC)c(OC)c3)nc3ccccc23)c1` belongs 86.3%; to `COc1ccc2nc(-c3cc(OC)c(OC)c(OC)c3)cc(C(=O)NCC(=O)Nc3ccc(C(C)=O)cc3)c2c1`, 79.9%.
